# Hit rate of the full screen: of about 2,300 compounds, about 1,200 (52%) were called active. How the calls were made is not given here. So high a share suggests a set chosen from earlier hits. This is one part of the list. Results with a measured potency or affinity are listed apart.
# Assay: mammalian cell cytotoxicity, dose response, cytotoxicity control for M. tuberculosis inhibitor project (AID 435019);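 further: lower values mean fewer viable cells so more cytotoxicity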
# Conditions: cytotoxicity counter-screen; series mostly up to 40 µM
row,SMILES,outcome
1,O=C(/C=C\c1cccs1)N1CCN(Cc2ccc3c(c2)OCO3)CC1,inactive
2,COC(=O)C1CC(=O)N(c2ccc(OCc3ccccc3Cl)cc2)C1 (stereo not drawn),inactive
3,CCCn1nnc(NC(=O)COc2ccc(CC)cc2)n1,inactive
4,CCOC(=O)c1cc(-c2ccccc2)nc2c1c(C)nn2-c1ccccn1,inactive
5,CCOC(=O)c1cnc2ccc(OCC)cc2c1N1CCN(c2ccccc2)CC1,inactive
6,COc1ccc(OCc2nnc3n2N=C(c2ccccc2)C(CC(=O)O)S3)cc1 (stereo not drawn),inactive
7,CCOc1ccc(C2=Nc3ccc(Br)cc3C(c3ccc(N4CCOCC4)cc3)=NN2)cc1,inactive
8,Cc1ccsc1/C=C1\SC(N2CCOCC2)=NC1=O,inactive
9,Cc1nc(S/C(=C/c2ccc(-c3ccc(Cl)cc3)o2)C(=O)O)n[nH]1,inactive
10,CSCCC(=O)N1CCCC(CNC(=O)c2ccc(-c3ccccc3)cc2)C1 (stereo not drawn),inactive
11,Cc1cc(C)c(C(N)=O)c(SCC(=O)c2ccc(Cl)cc2)n1,inactive
12,CCC(=O)c1ccc(OCC(=O)OCC(=O)c2cc(C)n(C3CC3)c2C)cc1,inactive
13,COc1ccc2c(c1)CC/C(=C\C=C\c1ccccc1OC)C2=O,inactive
14,COc1ccc(N=Cc2c[nH][nH]c2=O)cc1,inactive
15,O=S(=O)(Nc1ccn(-c2ccccc2)n1)c1ccc(Br)cc1,inactive
16,CCC(C)OC(=O)C(C)Oc1ccc(-c2ccccc2)cc1 (stereo not drawn),inactive
17,O=c1ccn(-c2ccccc2)[nH]1,inactive
18,Cc1ccc(NC(=O)CNCc2cccs2)cc1Br,inactive
19,O=C(c1cccc([N+](=O)[O-])c1)N1CCN(c2ccc(N3CCOCC3)nn2)CC1,inactive
20,CCOP(=O)(OCC)/C(=C/N1CCCCC1)NC(=O)c1ccccc1,inactive
21,Cc1nnc(SCc2ccccc2Cl)n(N)c1=O,inactive
22,Cc1ccccc1CSc1nsc(N)n1,inactive
23,CN(CCCCCCCCCCN(C)C(=O)Oc1cccc([N+](C)(C)C)c1)C(=O)Oc1cccc([N+](C)(C)C)c1,inactive

row,SMILES,outcome
1,CCOC(=O)c1ccc(Nc2cc3ccccc3c(=O)[nH]2)cc1,inactive
2,CCOC(=O)c1ccc(NC(=S)Nc2ccc3[nH]c(=O)[nH]c3c2)cc1,inactive
3,CC(C)(C)OC(=O)NNC(=S)NC1CCCCC1,inactive
4,CCOc1ccc(NC(=O)c2sc3nc(C)nc(N4CCOCC4)c3c2C)cc1,inactive
5,CCOC(=O)CNC(=O)c1sc2ncnc(N3CCc4ccccc4C3)c2c1C,inactive
6,O=C(Nc1ccc(-c2noc(CCc3ccccc3)n2)cc1)c1cccnc1,inactive
7,CCOC(=O)c1nnc(-c2ccccc2)nc1NCc1ccccc1,inactive
8,O=C(OCC(=O)N1CCCCC1)c1cc2ccccc2cc1O,inactive
9,COC(=O)C(CCSC)NC(=O)c1cn(-c2ccc(OC)cc2)c(=O)c2ccccc12 (stereo not drawn),inactive
10,COC(=O)CSc1nnc([C@H](CC(C)C)NC(=O)OC(C)(C)C)o1,inactive
11,COC(=O)C(C)Oc1ccc(Cc2ncc(C(F)(F)F)cc2Cl)cc1 (stereo not drawn),inactive
12,CCCCNC(=S)Nc1ccc2cn[nH]c2c1,inactive
13,COC(=O)[C@H](CC(C)C)NC(=O)c1cc2c(cn1)[nH]c1ccccc12,inactive
14,CCc1nc2ccccc2c(C(=O)Nc2cc(C)ccc2C)c1C,inactive
15,O=C(Oc1ccc2ccccc2c1)c1cncc(Br)c1,inactive
16,CCCCn1c(N)c(N(CC(C)C)C(=O)c2oc3c(Cl)cccc3c2C)c(=O)[nH]c1=O,inactive
17,N=C1C(c2nc3ccccc3[nH]2)=C(O)CN1NC(=O)c1c[nH]c2ccccc12,inactive
18,Cc1ccc(CN2CC(C(=O)OCc3ccccc3Cl)CC2=O)cc1 (stereo not drawn),inactive
19,CCOC(=O)CSc1ncnc2c1sc1nc(N3CCOCC3)c3c(c12)CCCC3,inactive
20,COc1ccc(NC2=C(C(C)=O)C(c3ccc4c(c3)OCO4)C(C(C)=O)C(C)(O)C2)cc1 (stereo not drawn),inactive
21,CCCNC(=O)NC(=O)COc1ccc2oc3ccccc3c2c1,inactive
22,COc1ccc(-c2cc3n(n2)CCc2nc4ccccc4n2-3)cc1,inactive
23,NNC(=S)Nc1ccccc1Cl,inactive

row,SMILES,outcome
1,CCCCCOC(=O)Nc1nnc(CCCCC)s1,inactive
2,O=C(CSc1nnnn1-c1ccc2c(c1)OCCO2)OC1CCCCC1,inactive
3,C=CCc1c(C)nc2ccc(C(=O)OCC)cc2c1Cl,inactive
4,O=C(Nc1nc2c(s1)CCCC2)c1cc(-c2ccc3c(c2)OCO3)nc2ccccc12,inactive
5,C/C(=N\Nc1nc2c(s1)CCCC2)c1ccccc1,inactive
6,COC(=O)c1ccc2c(=O)[nH]c(CSc3nc(C)cs3)nc2c1,inactive
7,C/C(=N\Nc1ccc([N+](=O)[O-])cc1)c1cccc(N)c1,inactive
8,O=C1c2ccccc2S(=O)(=O)c2cc(C(=O)N3CCN(c4c(Cl)cncc4Cl)CC3)ccc21,inactive
9,O=C(/C=C/c1ccc(OCCCF)cc1)Nc1ccnc(-c2ccncc2)n1,inactive
10,CCCCOC1CC(c2ccc(OCc3ccc(OC)cc3)c(OC)c2)N(C)O1 (stereo not drawn),inactive
11,CO/N=C\CC(=O)Nc1ccc(Oc2ccccc2)cc1,inactive
12,O=C1c2ccccc2C(=O)N1Nc1ccccc1,inactive
13,O=C1C(=O)N(c2ccccc2)c2ccccc21,inactive
14,CC(=O)c1c(N2CCCC2)[nH]c(-c2ccccc2)nc1=S,inactive
15,Cc1ccc(-c2cccc(NC(=O)C3C4C=CC(C4)C3C(=O)O)c2)o1 (stereo not drawn),inactive
16,NC(=O)/C(=N\OC(=O)c1ccco1)c1nc(-c2ccc(Br)cc2)cs1,inactive
17,CCOC(=O)C(C)Oc1ccc(NC(=O)C(Cl)(Cl)Cl)cc1 (stereo not drawn),inactive
18,CCOC1OC(=O)C(Cl)=C1Nc1ccccc1C (stereo not drawn),inactive
19,COc1ccc(-c2ccc(=O)n(Cc3c(F)cccc3Cl)n2)cc1,inactive
20,O=C(c1ccccc1)C1CN(Cc2ccccc2)CCC1(O)c1ccccc1 (stereo not drawn),inactive
21,CCCCn1cnc2cc(NCc3cccc(OC)c3O)ccc21,inactive
22,c1ccc(Cn2nnc3c(N4CCc5ccccc5C4)ncnc32)cc1,inactive
23,Oc1ccc(F)c2cccnc12,inactive

row,SMILES,outcome
1,COc1c(C)cc(C(=O)C2CCCN(Cc3ccccn3)C2)cc1C (stereo not drawn),inactive
2,CCOC(=O)N1CCN(C(=O)COC(=O)C2CCN(S(=O)(=O)c3c(Cl)cccc3Cl)CC2)CC1,inactive
3,COC(=O)c1cc(Sc2cccc(Cl)c2Cl)ccn1,inactive
4,CCOC(=O)Oc1ccc2oc(C)c(C(=O)OCCOC)c2c1,inactive
5,Cc1nc(SCC(=O)NCC2CCCO2)c2c3c(sc2n1)CCCC3 (stereo not drawn),inactive
6,COc1ccc(-c2cc(-c3ccc(OC)cc3)[nH]n2)cc1,inactive
7,O=C(OCC(=O)N1CCN(c2ccccc2)CC1)c1cnc(Cl)c(Cl)c1,inactive
8,Cc1ccc2nc(-c3cccc(Br)c3)cc(C(=O)NC3=NCCS3)c2c1,inactive
9,CCOC(=O)N1CCC(n2c(SCC(=O)OCc3ccccc3)nc3ccsc3c2=O)CC1,inactive
10,CCCC12CN3CC(CCC)(CN(C1)C3c1ccccn1)C2=O (stereo not drawn),inactive
11,C(=N\N1CCN(C2c3ccccc3-c3ccccc32)CC1)/c1ccccn1,inactive
12,CCOC(=O)Cn1c(-c2ccccc2)ccc(C#N)c1=O,inactive
13,CCOc1[nH]n(-c2ccccc2)c(=O)c1C=Nc1ccc(OC)cc1,inactive
14,COc1ccccc1/C(C)=N/NC(=S)NCc1ccccc1,inactive
15,COCCNC(=S)N/N=C(\C)c1ccc(OC)cc1,inactive
16,O=C(CCN1C(=O)C2CCCCC2C1=O)Nc1nc(-c2ccc(F)c(F)c2)cs1 (stereo not drawn),inactive
17,CCOC(=O)c1cc(-c2csc(Nc3c(C)cc(C)cc3C)n2)on1,inactive
18,Nc1c(-c2ccccn2)cnn1-c1nc(-c2ccc(F)cc2)cs1,inactive
19,CCCOc1ccc2oc(=O)c3c(c2c1)CCCN3C(=O)CN1CCN(c2ncccn2)CC1,inactive
20,CCOC(=O)c1cc(/C(C)=N/OC(=O)c2ccc(C(C)(C)C)cc2)on1,inactive
21,O=C(Nc1cc(N2CCOCC2)ncn1)NC1(C(F)(F)F)Oc2ccc(Cl)cc2O1 (stereo not drawn),inactive
22,CCc1ccc(-c2csc(-c3c[nH]c4ccccc34)n2)cc1,inactive
23,Cc1ccc(CNc2ccc3c(c2)ncn3C(C)(C)C)cc1,inactive

row,SMILES,outcome
1,CCn1c(SCC(=O)N(C)CCC#N)nc2cc(S(=O)(=O)N3CCOCC3)ccc21,inactive
2,CCc1ccc(N=Nc2ccc(O)c3[nH]cnc23)cc1,inactive
3,C=CCOc1ccc(/C=C/C(=O)OCC(=O)NCC2CCCO2)cc1 (stereo not drawn),inactive
4,CCCCOC(=O)CCN1C(=O)/C(=C2\SC(=S)N(CCC(=O)OCCCC)C2=O)SC1=S,inactive
5,Cc1ccc(NC(=O)Cn2ccsc2=N)c([N+](=O)[O-])c1,inactive
6,COc1ccc(-c2nc(C#N)c(N3CCc4ccccc4C3)o2)cc1OC,inactive
7,c1ccc(C2[C@H]3CN(CC4CCCCC4)[C@H](c4ccccc4)C34CC2(c2cccnc2)C4)cc1 (stereo partly drawn),inactive
8,COc1ccc(NC(C#N)c2ccc(OC)cc2)cc1 (stereo not drawn),inactive
9,O=[N+]([O-])c1c(C(Cl)Cl)nn(-c2ccc(Cl)cc2)c1N1CCCCC1,inactive
10,C/C(=N\NC(=S)Nc1cccc(C)c1)c1cccc(N)c1,inactive
11,O=C(COc1ccccc1)NNc1nc2ccccc2s1,inactive
12,O=C(COc1cccc(Oc2ccccc2)c1)Nc1ncccn1,inactive
13,O=C(NC(=S)Nc1cccc2cccnc12)c1ccccc1,inactive
14,COc1ccc(Oc2ccc(N/C=C/C(=O)C(C)(C)C)cc2)cc1,inactive
15,O=c1c2c(-c3ccccc3)csc2ncn1/N=C/c1ccc(O)c([N+](=O)[O-])c1,inactive
16,CCOc1ccc(NC(=S)Nc2ccc(C)c([N+](=O)[O-])c2)cc1,inactive
17,Cc1cc(C)n2nc(N)c(N=Nc3ccccc3)c2n1,inactive
18,Cc1ccccc1-n1c(O)c(C=Nc2ccc3c(c2)OCO3)c(=O)[nH]c1=O,inactive
19,S=c1[nH]c2ccc3ccccc3c2[nH]1,inactive
20,CC1CN(C(=S)SCC(=O)c2ccc([N+](=O)[O-])cc2)CC(C)O1 (stereo not drawn),inactive
21,Cc1ncsc1CCOC(=O)c1ccc([N+](=O)[O-])cc1,inactive
